An excerpt weighted towards active compounds, which were near 9.3% of everything screened.
NPC1 prom act – activators of NPC1 promoter | Huh7 NPC1 promoter luciferase reporter, 24 h | actives 2.4% (n = 320,000) | Potency, µM (top dose mostly 9.22 µM), inactives show at the top dose activation, actives largely listed as activators; note: % of control where 0% means no effect; nearly all actives have a fitted effect of over 60% in size
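NPC1 promoter–luciferase Huh7 cells; 24 h compound; luminescence.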
ELG1 genotoxic – inducers of genotoxicity in HEK293T ELG1-luciferase cells; HEK293T ELG1-luciferase reporter, luminescence, 16 h; Potency, µM (highest dose often 46 µM), for the others: at the top dose activity change, positive = activation, usual class: activators; actives 1.3% (n = 330,000); AID 504466; note: % of control where 0% means no effect; nearly all actives have a fitted effect of over 60% in size
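Step 1: seed 2,000 HEK293T ELG1-luciferase cells per well. Step 2: add compound or DMSO, incubate 16 hr at 37 °C. Step 3: ONE-Glo, 30 min at room temperature, read luminescence.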
Rab9 promoter act – activates the Rab9 promoter; Huh7 Rab9 promoter-luciferase reporter, luminescence, 24 h; Potency, µM (titrated, usually from 9.22 µM), inactives show at the highest dose activation, negative = inhibition, most hits filed as activators; actives 2.8% (n = 320,000); note: % of control where 0% means no effect; nearly all actives have a fitted effect of over 60% in size
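Cells were plated at 1500 per well in reduced-serum medium with 10% FBS and left 2 h. Compound in DMSO was then added for 24 h at 37 °C. Reporter signal was read by luminescence after 10 min with luciferase detection reagent.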
SMN2 splice enh – enhancers of SMN2 splice variant expression. HEK293 SMN2-luciferase splicing reporter, luminescence, 30-36 h. Potency, µM (highest dose often 46.1 µM), without a hit: at the highest dose activity change, positive = activation, most hits filed as activators. actives 2.8% (n = 210,000). AID 1458; note: % of control where 0% means no effect; nearly all actives have a fitted effect of over 55% in size
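qHTS luciferase splicing reporter: luminescence rises when SMN2 exon 7 is included in transfected HEK293 cells. Compound exposure lasted 30-36 h at 37C, with 4.5 mM final sodium butyrate as control, followed by a ONE-Glo read.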
FLuc counter – inhibits or activates purified firefly luciferase, miR-21 counter-screen | Potency, µM (top dose mostly 57.5 µM), for inactives: at the top dose activity change, negative = inhibition, actives largely listed as inhibitors | actives 6.9% (n = 360,000) | AID 588342 | purified FLuc, Km substrates, luminescence inhibition;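 note: plate controls were vehicle for no effect and reference inhibitor for full effect; nearly all actives have a fitted effect of over 55% in size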
Target sequence (P08659 whole entry, looked up): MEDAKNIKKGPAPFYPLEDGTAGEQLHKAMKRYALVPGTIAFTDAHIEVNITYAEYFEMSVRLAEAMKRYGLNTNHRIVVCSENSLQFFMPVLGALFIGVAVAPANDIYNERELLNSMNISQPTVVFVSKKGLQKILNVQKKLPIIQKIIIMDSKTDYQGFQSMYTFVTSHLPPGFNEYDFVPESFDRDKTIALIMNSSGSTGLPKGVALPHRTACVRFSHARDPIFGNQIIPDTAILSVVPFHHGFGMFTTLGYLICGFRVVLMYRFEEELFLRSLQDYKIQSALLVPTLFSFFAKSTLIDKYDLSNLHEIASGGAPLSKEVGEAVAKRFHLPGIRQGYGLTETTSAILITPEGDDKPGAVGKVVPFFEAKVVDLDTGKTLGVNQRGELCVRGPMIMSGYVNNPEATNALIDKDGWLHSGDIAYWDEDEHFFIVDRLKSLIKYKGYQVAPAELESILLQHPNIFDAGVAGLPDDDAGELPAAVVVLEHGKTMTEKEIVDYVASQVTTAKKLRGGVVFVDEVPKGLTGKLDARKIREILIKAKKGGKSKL
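Purified P. pyralis luciferase (10nM final) with 10uM D-luciferin and 10uM ATP (Km levels) in 50mM Tris acetate pH 7.5, 10mM Mg acetate, 0.01% Tween-20, 0.05% BSA; qHTS 6-point titration, ~60 µM downward; luminescence read.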
ELG1 DNA repair – inhibitors of ELG1-dependent DNA repair in HEK293T cells; HEK293T ELG1-luciferase reporter, luminescence, 16 h; DNA damage induced by 5-fluorouridine; Potency, µM (series often up to 46.1 µM), for inactives: at the top dose activity change, negative = inhibition, usual class: inhibitors; actives 2.3% (n = 330,000); AID 504467; note: % is set by controls: 0 for no effect and ±100 for the full control effect; nearly all actives have a fitted effect of over 55% in size
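Reporter activity after DNA damage by 5-fluorouridine is monitored. Compound-treated cells incubate 16 hr at 37 °C, then ONE-Glo is added for 30 min before luminescence reading.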
The depositor's hits bear a star; u = inconclusive; x = no result given; [ ] = another dose, or the depositor's remark. Calls come from the whole dose curve; as a rule, active = well fitted curve in the direction sought with a large enough effect; inconclusive = small, poorly fitted or top-dose-only effect, or another doubt; inactive = no such curve, though single readings can be large; an effect the other way counts as inactive or inconclusive. Potency is the fitted concentration of half-maximal effect.

SMILES | NPC1 prom act | ELG1 genotoxic | Rab9 promoter act | SMN2 splice enh | FLuc counter | ELG1 DNA repair
O=C(c1ccc(=O)[nH]n1)N1CCN(S(=O)(=O)c2ccc3ccccc3c2)CC1 | -9% | -7% | 6% | -17% | -11% | 16µM*
Cc1ccc(/C(N)=N/OC(=O)c2ccco2)cc1 | 4µM* | u | 2.5µM* | 11µM* | 2.4µM* | u
COC(=O)c1ccc2c(c1)NC(=O)CS2 | -6% | -1% | -5% | 3% | -2% | 4%
CCC(C)NC(=O)CCC(=O)NNc1nc2ccccc2c2nc(C)nn12 (stereo unspecified) | -4% | -1% | -6% | 0% | -2% | 4%
O=C1c2ccccc2C(=O)N1CSc1nnc(Nc2ccccc2)s1 | 1% | 12% | u | 12% | 0% | 10%
Cc1ccc(-c2noc(-c3ccccc3C(=O)N3CCN(C)CC3)n2)cc1 | 0% | u | 15% | -4% | u | u
COc1ccc(N2CCN(C(=O)CCN3C(=O)C4C5C=CC(C5)C4C3=O)CC2)cc1 (stereo unspecified) | -5% | 0% | 0% | x | -1% | 14%
COc1ccc(Cl)cc1NC(=O)CN(C)CC(=O)Nc1c(C)n(C)n(-c2ccccc2)c1=O | 0% | -6% | -8% | x | 3% | 18µM*
COc1ccc(C2=NOC(C(=O)N3CCOCC3)C2)cc1OC (stereo unspecified) | 15% | 7% | 16% | 13% | -1% | u
Cc1cnc(C(=O)Nc2ccccc2F)cn1 | 3.5µM* | 16µM* | 18%[1.84 µM] | u | 24µM* | u
Cn1c(-c2ccccc2)n[nH]c1=S | -1% | -1% | 1% | x | -1% | -1%
O=C(COC(=O)c1ccccc1Nc1ccccc1)c1ccccc1 | -2% | 2% | 4% | 10% | 13µM* | u
O=C(c1ccccc1F)N1CCN(S(=O)(=O)c2ccc3ccccc3c2)CC1 | -1% | 2% | -1% | x | -2% | -24%
CCCSc1nnc(NC(=O)Nc2ccc(C)cc2)s1 | 2% | -3% | -2% | x | 0% | 2%
O=C(Cn1[nH]c(=O)c2ccccc2c1=O)OCC(=O)N1CCc2ccccc2C1 | -2% | -2% | -1% | -3% | 0% | 4%
O=C(OC(C(=O)NCc1cccs1)c1ccccc1Cl)c1ccco1 (stereo unspecified) | 8% | -2% | 16% | 2% | 3% | -1%
O=C(NCc1ccccc1)c1noc2c1CCCCC2 | 3.5µM* | u | 1.6µM* | 25µM* | 21µM* | u
CC1(C)CC(=O)C(C(C#Cc2ccccc2)C2=C(O)CC(C)(C)CC2=O)=C(O)C1 | 13% | 3% | 11% | -7% | u | 20%
COc1ccc(Cl)cc1NC(=O)CSc1nc(-c2ccccc2)cc(=O)[nH]1 | 2% | 0% | 5% | x | -5% | -1%
COc1cccc(Cn2c(=O)n(-c3ccc(Br)cc3F)c(=O)c3sc4ccccc4c32)c1 | x | x | x | -8% | -2% | x
CCCCNC(=O)c1cc(C)no1 | -6% | 9% | 1% | 5% | -1% | 2%
O/N=C/c1ccc2cccc(O)c2n1 | 1% | -4% | -4% | x | u | 0%
Cc1ccc(-n2ncc3c(NCc4ccccc4)ncnc32)cc1C | x | x | x | x | 21µM* | x
COc1ccc(NC(=O)c2cc3ccccc3oc2=O)c(OC)c1 | 2.8µM* | u | 2.8µM* | x | u | u
CCOC(=O)c1ccc(NC(=O)Cn2nnc3ccccc32)cc1 | 3.5µM* | u | 2.8µM* | -4% | 11µM* | u
SMILES | NPC1 prom act | ELG1 genotoxic | Rab9 promoter act | SMN2 splice enh | FLuc counter | ELG1 DNA repair
Cc1ccc(S(=O)(=O)N2CCc3cc(C(=O)Nc4ccc(C)c(C)c4)ccc32)cc1 | x | x | x | -7% | 0% | x
COc1cccc(C2C(C(N)=O)=C(C)Nc3nc(-c4cccc(Cl)c4)nn32)c1 (stereo unspecified) | 3% | u | 0% | u | -3% | u
Cc1ccc(C(=O)OCC(=O)N2CCCCCC2)c(O)c1 | u | 13% | 2.8µM* | x | 12µM* | u
C=CCn1c(C)cc(C(=O)CSc2nc3ccccc3c(=O)[nH]2)c1C | u | 2.9µM* | 0.79µM* | -38% | 9.5µM* | u
Cc1cc(C)c(NC(=O)C(C)n2nc(C)c3sc4ccccc4c3c2=O)c(C)c1 (stereo unspecified) | x | x | x | x | -18% | x
CCOC(=O)C1CCN(C(=O)CCCOc2ccccc2)CC1 | u | u | u | 30% | 9.5µM* | u
NC(=O)C1=C[C@H](c2ccc3c(c2)OCO3)C[C@H](OCc2ccc(CO)cc2)O1 | u | u | u | x | 15µM* | u
COc1cc(NC(=O)n2ncc3cc(Cl)ccc32)cc(OC)c1 | 18% | u | u | x | 12µM* | u
Cc1ccc2nc3ccc(N4CCCC4)nn3c(=O)c2c1 | 2.2µM* | u | 1.6µM* | 16µM* | 11µM* | u
O=C(CSc1nnc2ccccn12)N1CCc2ccccc21 | 2.8µM* | u | 3.2µM* | 13µM* | 13µM* | u
O=C(NCCCN1CCN(c2cccc(Cl)c2)CC1)c1cccc(N2CCCC2=O)c1 | -1% | -4% | -5% | 4% | -1% | -12%
O=C(CSc1ccc(F)cc1)Nc1ccc(Br)cc1 | u | u | 2.8µM* | u | 13µM* | u
C=CCC[C@H](Cc1ccc(F)cc1)C(=O)OC[C@H](Cc1c[nH]c2ccccc12)NC(=O)[C@H](CC=C)CC(=O)N(CCO)Cc1ccccc1 | x | -8% | x | x | x | 21µM*
COc1ccc2nc(N3CCC(C)CC3)c(C#N)cc2c1 | u | u | 4µM* | 20µM* | 11µM* | u
Cc1ccc(C(=O)NC(c2ccccc2)C(Cl)Cl)cc1 (stereo unspecified) | 0% | 0% | -1% | -15% | 21µM* | 5%
COc1nnc(-c2ccc(N3CCOCC3)c(NC(=O)C3CCCCC3)c2)c2ccccc12 | -11% | 2% | -1% | -14% | 2% | 0%
O=C(Nc1ccc2c(c1)OCCO2)c1ccc(Cl)cc1 | 0.71µM* | u | 0.45µM* | x | 1.5µM* | u
O=C(/C=C/c1ccc(Br)cc1)c1ccc(NC2=NCCCS2)cc1 | 1% | -14% | -4% | x | u | u
NNC(=O)c1ccc(CSc2cccc3cccnc23)cc1 | 1% | 1% | 0% | -3% | u | -1%
CCOC(=O)CC(=O)Nc1nc2ccccc2s1 | 1% | u | 4% | 3% | -16% | u
COc1ccc(CCNC(=O)C(=O)NCC2OCCN2S(=O)(=O)c2ccc(Br)cc2)cc1OC (stereo unspecified) | -11% | -4% | -21% | -69% | 2% | 21µM*

Source: PubChem
